Data from PubChem BioAssay AID1063 (University of Pittsburgh Molecular Library Screening Center, 2008).
Screen size: about 200,000 compounds; about 18,000 (9%) were called active. The sample as a whole holds a higher share of actives than the screen did. A number with no mark means an inactive call. No stated cut-off is given here; in the data, active means inhibition above about 50%; inactive means the rest.

assay: Leishmania major promastigote growth inhibition, primary screen (AID 1063); conditions: Leishmania major promastigotes, resazurin fluorescence viability; at 10 µM; active compounds read high;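 further: promastigotes grown with compound for 44 hours at 28 °C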

Structure (SMILES)	inhibition
Cc1ccc(C(=O)COc2cccc(NC(=O)c3ccco3)c2)cc1	64.6% (active)
CN(C)CCOc1ccc(Cl)cc1C(C)(C)C	6.15%
O=C(O)c1ccccc1-c1ccccc1C(=O)NCc1cccnc1	-6.64%
COc1ccc(/C=C(\C#N)C(=O)NCCCn2ccnc2)cc1	55.7% (active)
COc1ccc(-c2ccc(CNCCCN3CCOCC3)o2)cc1Cl	40%
C/C(N)=C(/C#N)C(=O)COC(=O)c1cc(-c2ccccc2)nc2ccc(Br)cc12	-4.87%
Oc1cccc2ccc(/C=C/c3ccc(Br)s3)nc12	-3.7%
CN(C)c1ccc(C(CNC(=O)c2ccc(F)cc2)c2c[nH]c3ccccc23)cc1 (centres undefined)	96.3% (active)
Cc1ccc(C)n1NC(=O)c1ccc([N+](=O)[O-])cc1	-0.24%
Cc1cccn2c(=O)c3cc(C#N)c(=NC(=O)c4cccnc4)n(CC4CCCO4)c3nc12 (centres undefined)	16.8%
NC1=NC2(CCCCC2)N(c2ccc(F)cc2F)C(N)=N1	-5.15%
COCCNC(=S)N1CCC(NC(=O)C23CC4CC(CC(C4)C2)C3)CC1	73.8% (active)
CCOC(=O)c1c(C)nc(-c2ccccc2)nc1NC(=O)C(C)C	14.1%
CC1CCCC(C)N1CCCNC(=O)c1cc2c(=O)n(C)c3ccccc3c2n1C (centres undefined)	8.51%
COc1ccc(-n2c(C)nc3c(cnn3-c3ccccc3)c2=O)cc1	-7.18%
COc1cc(/C=C2/C(=O)ON=C2C)ccc1OCc1cccc(F)c1	53.5% (active)
Cc1ccc(C(=O)OC(C)CN2CCOCC2)cc1 (centres undefined)	-9.42%
COC(=O)COc1ccc(C2NC(=O)NC(C)=C2C(=O)NCc2ccccc2)cc1OC (centres undefined)	-7.17%
O=C(Nc1ccc2ccccc2c1)/C(=C/c1cccc(Br)c1)NC(=O)c1ccco1	76.3% (active)
O=C1NC(c2ccc(-c3ccccc3[N+](=O)[O-])o2)C(C(=O)c2ccc(Cl)cc2)C(O)(C(F)(F)F)N1 (centres undefined)	57.7% (active)
O=C(/C=C/c1cccc([N+](=O)[O-])c1)NCCSCc1ccco1	59.6% (active)
Cc1ccc(-c2csc(NNC(=O)c3ccccc3)n2)cc1	16.8%

Structure (SMILES)	inhibition
Cc1ccc(N(Cc2ccc(C(=O)Nc3ccccc3C(=O)NCc3ccco3)cc2)S(C)(=O)=O)cc1C	61.3% (active)
Cc1nn(CC(=O)Nc2ccc3c(c2)OCO3)c(C)c1[N+](=O)[O-]	7.29%
COc1ccc(CC(=O)N[C@@H](CCSC)c2nc3ccccc3[nH]2)cc1	-4.82%
CC(=O)Nc1cc(C(=O)O)ccc1S(=O)(=O)c1ccc(Cl)cc1	-5.9%
CCOC(=O)c1ccc(N/C(=N/S(=O)(=O)c2ccccc2)c2ccccc2)cc1	61.3% (active)
CN(C)CCCN1C(=O)CSC1c1ccc([N+](=O)[O-])cc1 (centres undefined)	46.8%
Cc1cc(C)cc(NC(=S)NCCc2c[nH]c3ccccc23)c1	10.6%
Cc1nn(C)c(Oc2ccccc2)c1[N+](=O)[O-]	6.23%
Cc1ccc(NC(=O)C(=O)NCc2ccco2)c(C)c1	-8.28%
O=C(O)CSc1nnc(-c2ccc3c(c2)OCO3)n1-c1ccccc1	-2.94%
O=S(=O)(Nc1ccccn1)c1cccc(S(=O)(=O)c2ccc(Cl)cc2)c1	-10.8%
O=C(NC1CCCCC1)C1CCCN(S(=O)(=O)c2cccs2)C1 (centres undefined)	-2.02%
COc1ccccc1N(CC(=O)Nc1ccc(C(F)(F)F)cc1)S(C)(=O)=O	1.92%
CCc1c(C)nc2c(OC)cccc2c1Cl	-3.45%
CCOC(=O)c1sc(-c2cccc([N+](=O)[O-])c2)cc1N	4.06%
Cc1ccc(C(=O)NCC2CCCO2)o1 (centres undefined)	-4.63%
CCOC(=O)C(NC(C)=O)C(=O)Nc1ccc(OC)cc1 (centres undefined)	-2%
Cc1cccc(CN2CCN(Cc3cnn(-c4ccccc4F)c3)CC2CCO)n1 (centres undefined)	3.31%
Cn1nc(-c2ccccc2)c(CO)c1Sc1ccccc1	18.3%
O=C(NCc1ccncc1)NC12CC3CC(CC(C3)C1)C2	1.04%
CC(C)(C)NC(=O)CN1CCC(NC(=O)C23CC4CC(CC(C4)C2)C3)CC1	3.92%
CC1=NN(c2ccccc2)C(=O)C1C(=O)c1ccc([N+](=O)[O-])cc1 (centres undefined)	-7.88%

Structure (SMILES)	inhibition
O=C(C1CCN(S(=O)(=O)c2ccc(Br)s2)CC1)N1CCN(C2CCCCC2)CC1	59.6% (active)
CC(=O)Nc1ccc(S(=O)(=O)N2CCSCC2)cc1	0.03%
CCOC(=O)C1C(=O)C=C(c2ccc(OC)cc2)CC1c1ccco1 (centres undefined)	0.83%
O=[N+]([O-])c1cc(Br)c(O)c(/C=N/Nc2nc3ccccc3s2)c1	-6.02%
N#Cc1cccc(Nc2c3c(nc4ccccc24)CCCC3)c1	86.9% (active)
C=C1c2cc(CC)ccc2NC(=O)N1c1ccc(C)cc1	12.2%
CCn1c(SCC(=O)N(C)C2CCS(=O)(=O)C2)nnc1-c1cccs1 (centres undefined)	-1.56%
COCCN(CCOC)S(=O)(=O)c1ccc(/C(O)=C(\C#N)c2nc3ccccc3[nH]2)cc1	1.17%
CCn1c(SCC(=O)c2ccc3ccccc3c2)nnc1-c1cccs1	-1.02%
Cc1ccccc1-c1n[nH]c(=S)n1C	-18.2%
Cc1c(CN2CCCCC2)c(O)n(CCO)c(=O)c1C#N	3.34%
COc1cc(C)c(Cl)cc1S(=O)(=O)n1ccnc1	80.5% (active)
Cc1nc(-c2ccccc2)sc1C(=O)/C=C/N(C)C	-7.03%
O=C1CC(c2cccc(F)c2)C2=C(CCCC2=O)N1 (centres undefined)	-5.73%
COc1ccc(C/C(N)=N/OC(=O)c2ccco2)cc1OC	-5.88%
Cc1nn(C)c(C)c1S(=O)(=O)N1CCC(CO)(Cc2ccc(Cl)cc2)CC1	2.5%
CCc1ccc(-n2c(=S)sc3c(=O)n(-c4ccccc4OC)c(=S)[nH]c32)cc1	-0.77%
O=C(c1cn(-c2ccccc2)nc1-c1cccnc1)N1CCCCC1	-1.11%
COc1ccc(/C=N/NC(=O)C(C)N(c2ccc(OC)cc2)S(C)(=O)=O)cc1 (centres undefined)	4.55%
CN(C)N(C)C(=O)C(O)(c1ccccc1)c1ccccc1	-4.98%
